Source: PubChem BioAssay (NCATS)
Inconclusive results are not listed. Activity calls are given as the source filed them. Calls follow the shape of the dose curve; as a rule, active = well fitted curve in the direction sought with a large enough effect; inconclusive = small, poorly fitted or top-dose-only effect, or another doubt; inactive = no such curve, though single readings can be large; an effect the other way counts as inactive or inconclusive.

What was measured:
[1] = Cellular Toxicity (caspase-3) Mesangial (AID 660); conditions: mesangial cells, normalized: DMSO 0%, 100 µM tamoxifen 100%; at 91.7 µM (top of the series);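 also: combined caspase 3 and 7 activity read by Caspase-Glo luminescence; cells exposed to compound for 16 h before the caspase read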
Outline: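 Human renal glomerular mesangial cells, 1000/well, 5 h at 37 C before 16 h compound treatment. Caspase-Glo 3/7 luminescence after 20 min; normalized to DMSO and 100 uM tamoxifen, AC50 from Hill fit.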

[2] = Cellular Toxicity (caspase-3) SK-N-SH (AID 661);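 also: 0% = DMSO basal and 100% = 10 µM staurosporine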
Outline: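 Human SK-N-SH neuroblastoma cells, 1500/well, were exposed to compounds for 16 hours at 37 °C. Caspase-Glo 3/7 luminescence was normalized to DMSO (basal) and 10 uM staurosporine (100%), and AC50 came from a Hill fit.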

[3] = Cellular Toxicity (caspase-3) H-4-II-E (AID 663); conditions: H-4-II-E rat hepatoma, scaled: DMSO 0%, 100 µM tamoxifen 100%; at 92.2 µM (top of the series)
Outline: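 Apoptosis induction is scored as increased luminescence from caspase 3/7 substrate cleavage in rat hepatoma H-4-II-E cells exposed to compound for 16 hr. Activity is scaled between DMSO and 100 uM tamoxifen.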

[4] = Cellular Toxicity (caspase-3) Hek293 (AID 664); conditions: HEK293 caspase-3 activation, DMSO = 0%, 100 µM tamoxifen = 100%; at 92.2 µM (top of the series);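 also: cells exposed to compound for 16 h at 37 °C before readout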
Outline: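 HEK293 cells in complete medium treated 16 h at 37 °C, then Caspase-Glo 3/7 luminescence read after 20 min at room temperature. Normalized to DMSO and 100 uM tamoxifen; AC50 from Hill fit of concentration-response.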

[5] = Cellular Toxicity (caspase-3) N2a (AID 665);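 also: compound exposure lasted 16 h at 37 °C before readout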
Outline: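 Mouse N2a neuroblastoma cells, 1500 per well, treated 16 h at 37 °C in complete medium; caspase-3/7 activity by Caspase-Glo luminescence after 1 h. Normalized to DMSO and 10 uM staurosporine; AC50 from Hill fits.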

[6] = Cellular Toxicity (caspase-3) NIH 3T3 (AID 666);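 also: caspase signal read after 16 h compound exposure; 0% = DMSO basal and 100% = 100 µM tamoxifen stimulation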
Outline: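 Mouse NIH 3T3 fibroblasts (1000/well) treated 16 h at 37 C; caspase-3/7 activity measured by Caspase-Glo 3/7 luminescence after 20 min. Normalized to DMSO and 100 uM tamoxifen; AC50 from Hill fits.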

[7] = Cellular Toxicity (caspase-3) Renal Proximal Tubule (AID 667); conditions: Potency: caspase-3 activation;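 also: cells exposed to compound for 16 hours at 37 °C before detection; 0% = DMSO basal and 100% = 10 µM staurosporine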
Outline: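 Freshly isolated primary rat kidney proximal tubule cells, 1000/well, treated 16 hr at 37 °C, then Caspase-Glo 3/7 luminescence after 1 hr. Normalized to DMSO and 10 uM staurosporine; AC50 from Hill fit.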

[8] = target: Cytochrome P450 3A4 (Homo sapiens) (UniProt P08684); assay: qHTS Assay for Inhibitors and Substrates of Cytochrome P450 3A4 (AID 884); also: % is scaled to controls: 0 for no effect and ±100 for the full control effect; nearly all actives have a fitted effect of over 50% in size
Outline: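 20 nM human CYP3A4 with 25 uM Luciferin-PPXE (at KM) in 200 mM KPO4, preincubated 10 min with compound; NADPH regeneration started a 60 min RT reaction. Luciferin detected by luminescence, normalized to 57 uM ketoconazole as full inhibition.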

[9] = Cell Viability - LYMP2-001 (AID 921);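 also: 0% = DMSO only and full inhibition = tetraoctylammonium bromide control wells; nearly all actives have a fitted effect of over 70% in size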
Outline: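 Human lymphoblastoid LYMP2-001 cells, 2500 per well, in complete medium, treated 24 h at 37 C. Viability from cellular ATP by CellTiter-Glo luminescence; AC50 from Hill-equation fits of qHTS concentration-response.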

[10] = MultiTox-Fluor Cytotoxicity Assay - LYMP1-001 - Dead Cells (AID 946);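 also: 0% = DMSO and 100% = tetraoctylammonium bromide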
Outline: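 In this qHTS, 15 uM tetraoctylammonium bromide defined 100% and DMSO defined basal activity. Lymphoblastoid cells (LYMP1-001, 2500 per well) received compound for 16 hr at 37 C before a fluorogenic dead-cell substrate readout at 485/520 nm.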

[11] = MultiTox-Fluor Cytotoxicity Assay - LYMP1-001 - Live Cells (AID 947);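 also: 0% = DMSO only and full inhibition = tetraoctylammonium bromide control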
[12] = Cell Viability - LYMP1-002 - Assay at 16 hr (AID 948);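 also: 0% = DMSO alone and full effect = 92 µM tetraoctylammonium bromide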
Outline: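 LYMP1-002 human lymphoblastoid cells, 2500/well, were treated with compounds for 16 hr at 37 C in complete medium. Viability was read as intracellular ATP by CellTiter-Glo luminescence, and AC50 was derived from a Hill fit to concentration-response data.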

[13] = MultiTox-Fluor Cytotoxicity Assay - LYMP1-002 - Live Cells (AID 955); also: % is scaled to controls: 0 for no effect and ±100 for the full control effect
Outline: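 Human lymphoblastoid LYMP1-002 cells, 2500/well, treated 16 h at 37 C in complete medium. Live-cell protease activity via GF-AFC fluorescence (Ex/Em 405/510) after 60 min reagent incubation; AC50 from Hill fits.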

[14] = MultiTox-Fluor Cytotoxicity Assay - LYMP1-002 - Dead Cells (AID 960);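 also: 0% = DMSO and 100% = tetraoctylammonium bromide; nearly all actives have a fitted effect of over 60% in size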
Outline: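 Human lymphoblastoid LYMP1-002 cells, 2500/well, treated 16 h at 37 C; dead-cell protease cleavage of bis-AAF-R110 read by fluorescence (485/520); normalized to DMSO and 15 uM tetraoctylammonium bromide; AC50 from Hill fit.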

[15] = MultiTox-Fluor Cytotoxicity Assay - LYMP1-003 - Live Cells (AID 962);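 also: 0% = DMSO only and full loss = 92 µM tetraoctylammonium bromide; cytotoxic hits lower the live-cell protease signal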
Outline: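 LYMP1-003 lymphoblastoid cells, 2500/well in complete medium, treated 16 h at 37 C; live-cell protease cleavage of GF-AFC read by fluorescence (Ex/Em 405/510) after 60 min reagent; AC50 from Hill fits of concentration-response.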

[16] = Cell Viability - LYMP1-003 - Assay at 24 hr (AID 963);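 also: plate controls were DMSO only for no effect and tetraoctylammonium bromide positive control for full effect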
Outline: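 Human lymphoblastoid LYMP1-003 cells, 2500/well, treated 24 h at 37 C in complete medium. Viability read as intracellular ATP by CellTiter-Glo luminescence after 30 min at room temperature; AC50 from Hill-equation fits of qHTS concentration-response.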

[17] = Cell Viability - LYMP1-003 - Assay at 40 hr (AID 964); also: % is scaled to controls: 0 for no effect and ±100 for the full control effect; nearly all actives have a fitted effect of over 60% in size
Outline: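 LYMP1-003 human lymphoblastoid cells, 2500/well, preincubated 5 h at 37 C, then treated with compound for 40 h at 37 C. Intracellular ATP read by CellTiter-Glo luminescence after 30 min at room temperature; AC50 from Hill-equation fits.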

[18] = Cell Viability - LYMP2-003 (AID 965);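 also: cells exposed to compounds for 24 h before reading; 0% = DMSO only and full effect = 92 µM tetraoctylammonium bromide; nearly all actives have a fitted effect of over 50% in size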
Outline: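 Human lymphoblastoid LYMP2-003 cells, 2500/well, exposed to compounds for 24 h at 37 C in complete medium. Viability read as intracellular ATP by CellTiter-Glo luminescence; AC50 from Hill-equation fits of qHTS concentration-response data.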

[19] = MultiTox-Fluor Cytotoxicity Assay - LYMP1-003 - Dead Cells (AID 961);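 also: 0% = DMSO and 100% = tetraoctylammonium bromide; nearly all actives have a fitted effect of over 70% in size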
Outline: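 Acute toxicity is scored as increased dead-cell protease activity in human lymphoblastoid LYMP1-003 cells after 16 h compound exposure in complete culture medium. Activity is normalized to DMSO basal and 15 uM tetraoctylammonium bromide as full response.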

Sequence of Cytochrome P450 3A4 (Homo sapiens) (P08684 whole entry, looked up): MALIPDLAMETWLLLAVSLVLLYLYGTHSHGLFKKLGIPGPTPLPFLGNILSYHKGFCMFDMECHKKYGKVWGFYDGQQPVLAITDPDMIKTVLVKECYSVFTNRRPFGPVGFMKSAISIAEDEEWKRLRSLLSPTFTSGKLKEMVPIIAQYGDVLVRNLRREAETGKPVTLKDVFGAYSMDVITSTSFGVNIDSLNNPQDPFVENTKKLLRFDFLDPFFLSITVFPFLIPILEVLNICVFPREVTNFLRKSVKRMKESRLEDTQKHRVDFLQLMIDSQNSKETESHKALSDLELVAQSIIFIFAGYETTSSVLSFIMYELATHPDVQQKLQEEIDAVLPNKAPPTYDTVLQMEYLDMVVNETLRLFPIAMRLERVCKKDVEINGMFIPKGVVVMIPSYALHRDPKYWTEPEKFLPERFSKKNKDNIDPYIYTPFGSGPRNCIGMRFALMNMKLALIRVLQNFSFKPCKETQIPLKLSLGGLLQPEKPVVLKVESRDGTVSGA

COc1ccc(N)c(C)c1
inactive: caspase-3 activation [1] 2.2% | outcome [2] | caspase-3 activation [3] 0.764% | caspase-3 activation [4] -0.876% | outcome [5] | outcome [6] | Potency [7] | Potency [8] | Potency [9] | outcome [10] | outcome [11] | outcome [12] | outcome [13] | outcome [14] | Potency [15] | Potency [16] | Potency [17] | Potency [18]

CCOCC(=O)O
inactive: caspase-3 activation [1] 1.49% | outcome [2] | caspase-3 activation [3] 0.681% | caspase-3 activation [4] 1% | outcome [5] | outcome [6] | Potency [7] | Potency [8] | Potency [9] | outcome [10] | outcome [11] | outcome [13] | outcome [14] | Potency [19] | Potency [15] | Potency [16] | Potency [17] | Potency [18]

Nc1cccc(S(=O)(=O)O)c1
inactive: caspase-3 activation [1] -0.0111% | outcome [2] | caspase-3 activation [3] -0.597% | caspase-3 activation [4] -1.89% | outcome [5] | outcome [6] | Potency [7] | Potency [8] | Potency [9] | outcome [10] | outcome [11] | outcome [12] | outcome [13] | outcome [14] | Potency [17] | Potency [18]

O=C(O)CN(CC(=O)O)CC(=O)O
inactive: caspase-3 activation [1] 1.04% | outcome [2] | caspase-3 activation [3] 2.27% | caspase-3 activation [4] 0.365% | outcome [5] | outcome [6] | Potency [7] | Potency [8] | Potency [9] | outcome [10] | outcome [11] | outcome [12] | outcome [13] | Potency [15] | Potency [16] | Potency [17] | Potency [18]

CC(C)(O)C(=O)O
inactive: caspase-3 activation [1] -0.246% | outcome [2] | caspase-3 activation [3] -0.178% | caspase-3 activation [4] 0.779% | outcome [5] | outcome [6] | Potency [7] | Potency [8] | Potency [9] | outcome [10] | outcome [11] | outcome [12] | outcome [14] | Potency [19] | Potency [15] | Potency [16] | Potency [18]

COC(=O)c1ccccc1
inactive: caspase-3 activation [1] 0.596% | outcome [2] | caspase-3 activation [3] 3.83% | caspase-3 activation [4] -1.66% | outcome [5] | outcome [6] | Potency [7] | Potency [8] | Potency [9] | outcome [10] | outcome [11] | outcome [12] | outcome [13] | Potency [19] | Potency [15] | Potency [16] | Potency [17] | Potency [18]

C=C(C)C(=O)OCC(C)O (stereo not drawn)
inactive: caspase-3 activation [1] 0.397% | outcome [2] | caspase-3 activation [3] 0.102% | caspase-3 activation [4] -1.45% | outcome [5] | outcome [6] | Potency [7] | Potency [8] | Potency [9] | outcome [10] | outcome [11] | outcome [12] | outcome [14] | Potency [19] | Potency [15] | Potency [16] | Potency [17] | Potency [18]

c1ccc(Oc2ccccc2)cc1
inactive: caspase-3 activation [1] 0.858% | outcome [2] | caspase-3 activation [3] 0.181% | caspase-3 activation [4] -1.47% | outcome [5] | outcome [6] | Potency [7] | Potency [8] | Potency [9] | outcome [10] | outcome [11] | outcome [12] | outcome [13] | Potency [15] | Potency [16]

CCC(C)(C)C(=O)O
inactive: caspase-3 activation [1] 0.0755% | outcome [2] | caspase-3 activation [3] 1.75% | caspase-3 activation [4] 1.52% | outcome [5] | outcome [6] | Potency [7] | Potency [8] | Potency [9] | outcome [10] | outcome [11] | outcome [13] | outcome [14] | Potency [19] | Potency [15] | Potency [16] | Potency [17] | Potency [18]

CCC(O)C(C)(C)C (stereo not drawn)
inactive: caspase-3 activation [1] 0.94% | outcome [2] | caspase-3 activation [3] -0.43% | caspase-3 activation [4] 1.79% | outcome [5] | outcome [6] | Potency [7] | Potency [8] | Potency [9] | outcome [10] | outcome [11] | outcome [12] | outcome [13] | outcome [14] | Potency [15] | Potency [16] | Potency [18]

Nc1ccc(Cl)cc1[N+](=O)[O-]
inactive: caspase-3 activation [1] 0.0963% | outcome [2] | caspase-3 activation [3] -0.0414% | caspase-3 activation [4] 1.61% | outcome [5] | outcome [6] | Potency [7] | Potency [8] | Potency [9] | outcome [10] | outcome [11] | outcome [12] | outcome [13] | outcome [14] | Potency [15] | Potency [16] | Potency [17] | Potency [18]

FC(F)(F)c1ccccc1Cl
inactive: caspase-3 activation [1] 1.05% | outcome [2] | caspase-3 activation [3] 0.997% | caspase-3 activation [4] -1.13% | outcome [5] | outcome [6] | Potency [7] | Potency [8] | Potency [9] | outcome [10] | outcome [11] | outcome [12] | outcome [13] | Potency [15] | Potency [16] | Potency [17] | Potency [18]

Cc1ccc(Br)cc1
inactive: caspase-3 activation [1] -0.699% | outcome [2] | caspase-3 activation [3] 0.265% | caspase-3 activation [4] 0.98% | outcome [5] | outcome [6] | Potency [7] | Potency [8] | Potency [9] | outcome [10] | outcome [11] | outcome [12] | outcome [13] | outcome [14] | Potency [15] | Potency [16] | Potency [17] | Potency [18]

CCCCC(C=O)CC (stereo not drawn)
inactive: caspase-3 activation [1] 0.71% | outcome [2] | caspase-3 activation [3] 3.13% | caspase-3 activation [4] 1.03% | outcome [5] | outcome [6] | Potency [7] | Potency [8] | Potency [9] | outcome [10] | outcome [11] | outcome [12] | outcome [14] | Potency [19] | Potency [15] | Potency [16] | Potency [17] | Potency [18]
